IDE exosite inh: exo-site inhibitors of human IDE, primary screen, biochemical, fluorescence anisotropy, probe displacement; Insulin-degrading enzyme (Homo sapiens), P14735; 6.3% of 17,000 active; purified IDE, FL-6b probe fluorescence polarization; active compounds read low; z-score at 20 µM;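 active = z-score of -3 or lower, meaning strong loss of probe binding signal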;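 note: His-tagged human IDE residues 42-1019 made in E. coli with 30 nM FL-6b probe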
Target sequence (P14735 42-1019 limits assumed): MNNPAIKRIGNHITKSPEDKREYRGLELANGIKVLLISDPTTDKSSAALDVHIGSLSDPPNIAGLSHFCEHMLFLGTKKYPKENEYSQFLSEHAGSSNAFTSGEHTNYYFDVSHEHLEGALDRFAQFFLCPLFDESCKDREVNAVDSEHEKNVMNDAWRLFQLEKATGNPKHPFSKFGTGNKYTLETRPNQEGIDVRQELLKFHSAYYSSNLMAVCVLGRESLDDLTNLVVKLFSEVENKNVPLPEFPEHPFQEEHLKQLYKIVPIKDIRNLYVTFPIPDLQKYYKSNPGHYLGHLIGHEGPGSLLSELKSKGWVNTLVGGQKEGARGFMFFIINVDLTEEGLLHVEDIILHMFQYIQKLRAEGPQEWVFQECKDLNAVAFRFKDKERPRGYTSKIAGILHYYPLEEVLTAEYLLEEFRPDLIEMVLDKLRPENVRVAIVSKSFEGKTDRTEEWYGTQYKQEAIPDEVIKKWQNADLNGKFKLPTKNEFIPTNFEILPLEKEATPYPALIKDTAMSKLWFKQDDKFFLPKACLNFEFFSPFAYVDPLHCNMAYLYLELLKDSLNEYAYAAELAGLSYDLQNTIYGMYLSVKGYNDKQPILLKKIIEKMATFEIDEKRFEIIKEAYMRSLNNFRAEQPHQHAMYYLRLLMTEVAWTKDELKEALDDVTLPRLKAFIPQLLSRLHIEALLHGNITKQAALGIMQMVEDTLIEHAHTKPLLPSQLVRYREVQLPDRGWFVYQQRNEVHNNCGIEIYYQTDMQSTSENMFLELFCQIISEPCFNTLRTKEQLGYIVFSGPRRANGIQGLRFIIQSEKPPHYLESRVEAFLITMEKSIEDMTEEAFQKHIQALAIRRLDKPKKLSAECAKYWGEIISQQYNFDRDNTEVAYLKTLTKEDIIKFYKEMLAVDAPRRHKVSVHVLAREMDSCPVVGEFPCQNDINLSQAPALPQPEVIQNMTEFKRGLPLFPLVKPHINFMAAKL
Starred values were filed as active, the others as inactive. The sample as a whole holds a higher share of hits than the screen did.

Results for O=C(c1ccccc1F)N1CC(=O)N2[C@H](CO)[C@H](c3ccc(-c4ccc(F)cc4)cc3)[C@@H]2C1 ?
IDE exosite inh: 0.608

What do the screens show for `CN(C)C(=O)c1cccc(-c2ccc([C@H]3[C@@H](C#N)N(C(=O)C4CC4)[C@@H]3CO)cc2)c1`?
IDE exosite inh: 5.53

What do the screens show for `O=C([C@@H]1[C@@H](CO)[C@@H]2Cn3c(cccc3=O)[C@H]1N2Cc1cocn1)N1CCCCC1`?
IDE exosite inh: 0.477

Results for CCCC#Cc1ccc([C@@H]2[C@@H](CO)N3C(=O)CN(C(=O)c4cccc(F)c4)C[C@H]23)cc1 ?
IDE exosite inh: 0.101

How did Cc1ccccc1-c1ccc([C@H]2[C@H]3CN(C(=O)CN4CCOCC4)CCCCN3[C@H]2CO)cc1 do in these assays?
IDE exosite inh: -2.21

Results for COc1ccc(C#Cc2ccc([C@H]3[C@@H](CO)N4CCCCN(C(=O)c5ccncc5)C[C@@H]34)cc2)cc1 ?
IDE exosite inh: -6.59*

How did CCC(=O)N1CCCCN2[C@H](C1)[C@@H](c1ccc(C#Cc3ccccc3F)cc1)[C@@H]2CO do in these assays?
IDE exosite inh: -6.53*

Results for CCNC(=O)c1cc2c(c(-c3cccc(-c4cccnc4)c3)n1)[C@@H](CCO)N(S(C)(=O)=O)C2 ?
IDE exosite inh: 1.43

How did COCC#Cc1ccc([C@H]2[C@@H](CO)N3CCCCN(C(=O)COC)C[C@@H]23)cc1 do in these assays?
IDE exosite inh: 4.08

How did Cc1cccc(-c2ccc([C@@H]3[C@H]4CN(C(=O)c5ccncc5)CCCCN4[C@H]3CO)cc2)c1 do in these assays?
IDE exosite inh: -17*

Results for CC(C)C#Cc1ccc([C@H]2[C@@H](CO)N(C(=O)c3ccccn3)[C@H]2C#N)cc1 ?
IDE exosite inh: 3.51

How did COc1cccc(C(=O)Nc2ccc3c(c2)C(=O)N(C)[C@@H]2CC[C@@H](CC(=O)N[C@H](C)c4ccccc4)O[C@H]2CO3)c1 do in these assays?
IDE exosite inh: -1.63

Results for O=C(Nc1ccc(F)cc1)N1CC(=O)N2[C@H](C1)[C@@H](c1ccc(C#CC3CC3)cc1)[C@@H]2CO ?
IDE exosite inh: 3.47

Results for COc1ccc(C#Cc2ccc([C@H]3[C@@H](CO)N4C(=O)CN(C(=O)c5cccnc5)C[C@H]34)cc2)cc1 ?
IDE exosite inh: -0.833

What do the screens show for `Cc1cccc(-c2ccc([C@@H]3[C@@H](CO)N4CCCCN(S(=O)(=O)c5cccc(C)c5)C[C@@H]34)cc2)c1`?
IDE exosite inh: -9.77*

What do the screens show for `COc1cccc(-c2ccccc2[C@H]2[C@@H](C#N)N(C(=O)Cc3ccccc3)[C@H]2CO)c1`?
IDE exosite inh: 0.948

How did O=C(Cc1ccccc1)N1CC(=O)N2[C@H](C1)[C@@H](c1ccc(C#CCc3ccccc3)cc1)[C@@H]2CO do in these assays?
IDE exosite inh: -1.64

What do the screens show for `N#C[C@H]1[C@@H](c2ccccc2)[C@@H](CO)N1C(=O)c1ccc2c(c1)OCO2`?
IDE exosite inh: 0.519

How did O=C(CN1CCOCC1)N1CCCCN2[C@H](C1)[C@@H](c1ccc(/C=C/c3ccccc3)cc1)[C@@H]2CO do in these assays?
IDE exosite inh: -4.6*

Results for O=C(Nc1ccc(F)cc1)N1CC(=O)N2[C@H](CO)[C@H](c3ccc(-c4ccc(F)cc4)cc3)[C@@H]2C1 ?
IDE exosite inh: 0.297

What do the screens show for `CCC(=O)N1[C@H](CO)[C@H](c2ccccc2)C12CN(C(=O)c1ccncc1)C2`?
IDE exosite inh: 0.464

How did O=C(CN1CCOCC1)N1CCCCN2[C@H](CO)[C@H](c3ccc(-c4ccccc4F)cc3)[C@@H]2C1 do in these assays?
IDE exosite inh: -0.000576

What do the screens show for `N#C[C@@H]1[C@@H](c2ccc(-c3ccccc3F)cc2)[C@@H](CO)N1C(=O)C1CCC1`?
IDE exosite inh: 1.22

How did N#C[C@@H]1[C@@H](c2ccc(C3=CCCCC3)cc2)[C@H](CO)N1C(=O)CN1CCOCC1 do in these assays?
IDE exosite inh: -1.7

Results for OC[C@H]1[C@H](c2ccc(-c3ccccc3F)cc2)[C@@H]2CN(Cc3cncnc3)CCCCN12 ?
IDE exosite inh: 2.23

Results for O=C(CC1CC1)N1CC(=O)N2[C@@H](CO)[C@@H](c3ccc(C#Cc4ccc(F)cc4)cc3)[C@@H]2C1 ?
IDE exosite inh: 2.45

How did C[C@@H]1CN([C@H](C)CO)C(=O)c2cc(C#Cc3ccccc3)cnc2O[C@H]1CN(C)C(=O)c1ccccc1 do in these assays?
IDE exosite inh: -2.16

What do the screens show for `Cn1cnc(S(=O)(=O)N2CCCCN3[C@H](CO)[C@@H](c4ccc(-c5cccc(F)c5)cc4)[C@H]3C2)c1`?
IDE exosite inh: 0.0352

Results for CC(=O)N1CCCCN2[C@H](CO)[C@H](c3ccc(-c4ccc(C)cc4)cc3)[C@@H]2C1 ?
IDE exosite inh: 0.446

Results for CN(C)CC#Cc1ccc([C@@H]2[C@@H](CO)N3C(=O)CN(C(=O)Cc4cccnc4)C[C@@H]23)cc1 ?
IDE exosite inh: 2.87

How did OC[C@@H]1[C@H](c2ccc(-c3ccccc3)cc2)[C@H]2CN(Cc3cncnc3)CCCCN12 do in these assays?
IDE exosite inh: 0.118

Results for COc1ccccc1-c1ccc([C@H]2[C@@H](CO)N3CCCCN(S(=O)(=O)c4cn(C)cn4)C[C@@H]23)cc1 ?
IDE exosite inh: 0.396

What do the screens show for `COCC(=O)N1CC(=O)N2[C@@H](CO)[C@H](c3ccc(C#Cc4cccc(OC)c4)cc3)[C@@H]2C1`?
IDE exosite inh: -4.95*

What do the screens show for `Cc1cccc(-c2ccc([C@H]3[C@@H](CO)N4C(=O)CN(C(=O)c5cnccn5)C[C@@H]34)cc2)c1`?
IDE exosite inh: -9.29*

Results for O=C(CN1CCOCC1)N1CCCCN2[C@H](CO)[C@H](c3ccc(-c4ccccc4)cc3)[C@H]2C1 ?
IDE exosite inh: -2.11

What do the screens show for `CC(C)C#Cc1ccc([C@H]2[C@H]3CN(C(=O)NC(C)C)CCCCN3[C@H]2CO)cc1`?
IDE exosite inh: -0.262

Results for OC[C@@H]1[C@H](c2ccc(C#Cc3ccccc3)cc2)[C@H]2CN(CC3CCOCC3)CCCCN12 ?
IDE exosite inh: -4.38*

Results for CCCNC(=O)Nc1ccc2c(c1)OC[C@H](C)N(S(C)(=O)=O)C[C@@H](C)[C@H](OC)CN(C)C2=O ?
IDE exosite inh: 1.47

Results for COc1ccc2c3c(n(C)c2c1)[C@@H](CO)N(Cc1cc(F)ccc1F)CC31CN(C(=O)C2CC2)C1 ?
IDE exosite inh: 0.68

What do the screens show for `O=C(Nc1ccccc1F)N1CC(=O)N2[C@H](CO)[C@H](c3ccc(C#Cc4ccc(F)cc4)cc3)[C@@H]2C1`?
IDE exosite inh: 0.189

How did CCS(=O)(=O)N1CCCCN2[C@@H](CO)[C@@H](c3ccc(C#Cc4ccccc4OC)cc3)[C@@H]2C1 do in these assays?
IDE exosite inh: -19.7*

How did CCC(=O)N1CC(=O)N2[C@H](CO)[C@@H](c3ccc(C#CCc4ccccc4)cc3)[C@@H]2C1 do in these assays?
IDE exosite inh: -0.778

How did N#Cc1ccc(-c2ccc([C@H]3[C@H](CO)N4C(=O)CN(C(=O)C5CC5)C[C@@H]34)cc2)cc1 do in these assays?
IDE exosite inh: 1.27

Results for COCC(=O)N1CC(=O)N2[C@H](C1)[C@@H](c1ccc(C#Cc3cccnc3)cc1)[C@@H]2CO ?
IDE exosite inh: -0.0665

What do the screens show for `O=C(NC1CCCC1)N1CC(=O)N2[C@H](CO)[C@@H](c3ccc(-c4ccc(F)cc4)cc3)[C@H]2C1`?
IDE exosite inh: 2.42

Screens: PubChem, Broad Institute
